Compound activity as filed in PubChem BioAssay.
This is a sample that favours compounds with a hit; in the whole collection about 9.4% have one here.
ELG1 genotox – inducers of genotoxicity in HEK293T ELG1-luciferase cells | HEK293T ELG1-luciferase reporter, luminescence, 16 h | Potency, µM (doses to about 46 µM), inactives show at the top dose activity change, positive = activation, actives largely listed as activators | 330,000 compounds, 1.3% hits | AID 504466; further: % of control where 0% means no effect; nearly all actives have a fitted effect of over 60% in size
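16 hr compound incubation (37 °C, 5% CO2) of HEK293T cells carrying luciferase-tagged ELG1; luciferase then measured by ONE-Glo luminescence after 30 min at RT.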
FLuc modulator – counter-screen for miR-21 project: firefly luciferase inhibitors or activators. P08659. purified FLuc, Km substrates, luminescence inhibition. Potency, µM (titrated, usually from 57.5 µM), for inactives: at the top dose activity change, negative = inhibition, usual class: inhibitors. 360,000 compounds, 6.9% hits. AID 588342;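 further: plate controls were vehicle for no effect and reference inhibitor for full effect; nearly all actives have a fitted effect of over 55% in size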
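Purified P. pyralis luciferase, 10 nM final, with Km-level 10 uM D-luciferin and 10 uM ATP in 50 mM Tris acetate pH 7.5, 10 mM Mg acetate, 0.01% Tween-20, 0.05% BSA; 6-point qHTS titration about 60 µM downward; luminescence read.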
ELG1 repair inh – inhibitors of ELG1-dependent DNA repair in HEK293T cells; 330,000 compounds, 2.3% hits; Potency, µM (doses to about 46.1 µM), without a hit: at the top dose activity change, negative = inhibition, actives largely listed as inhibitors; AID 504467; HEK293T ELG1-luciferase reporter, luminescence, 16 h; DNA damage induced by 5-fluorouridine; further: on the % scale 0 is the no-effect control and ±100 the full control effect; nearly all actives have a fitted effect of over 55% in size
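Cells (2,000 per well) received 5-fluorouridine plus test compound or DMSO and were incubated 16 hr at 37 °C, 5% CO2. Luciferase activity was read by luminescence 30 min after ONE-Glo addition; signal suppression marked inhibition of damage-induced ELG1 function.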
SMN2 splice up – SMN2 splice variant enhancement | HEK293 SMN2-luciferase splicing reporter, luminescence, 30-36 h | Potency, µM (titrated, usually from 46.1 µM), inactives show at the top dose activity change, positive = activation, actives largely listed as activators | 210,000 compounds, 2.8% hits | AID 1458; further: % of control where 0% means no effect; nearly all actives have a fitted effect of over 55% in size
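qHTS luciferase splicing reporter: luminescence rises when SMN2 exon 7 is included in transfected HEK293 cells. Compound exposure lasted 30-36 h at 37C, with 4.5 mM final sodium butyrate as control, followed by a ONE-Glo read.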
Rab9 prom act – activates the Rab9 promoter. Huh7 Rab9 promoter-luciferase reporter, luminescence, 24 h. Potency, µM (doses to about 9.22 µM), without a hit: at the top dose activation, negative = inhibition, usual class: activators. 320,000 compounds, 2.8% hits; further: % of control where 0% means no effect; nearly all actives have a fitted effect of over 60% in size
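Rab9 promoter-driven luciferase in stably transfected Huh7 cells; 1500 cells/well rested 2 h, exposed to compound in DMSO for 24 h at 37 °C, 5% CO2. Luminescence read 10 min after adding luciferase reagent at ambient temperature.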
NPC1 promoter act – activators of NPC1 promoter | Huh7 NPC1 promoter luciferase reporter, 24 h | Potency, µM (highest dose often 9.22 µM), inactives show top-dose activation, usual class: activators | 320,000 compounds, 2.4% hits | AID 485313; further: % of control where 0% means no effect; nearly all actives have a fitted effect of over 60% in size
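Cells: Huh7 expressing luciferase under the NPC1 promoter, 1500/well. Seeded 2 h, compound added, incubated 24 h at 37 °C. Luciferase reagent, 10 min ambient, then luminescence.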
ELG1 FLuc counter – luciferase inhibition in cell-free luciferin readout for ELG1 hits. cell-free firefly luciferase luminescence counter-screen, ViewLux. AID 624247. shares compounds with ELG1 repair inh. 350 compounds, 3% hits. Potency, µM (top dose mostly 46.1 µM), without a hit: at the highest dose activity change, negative = inhibition, hits mostly inhibitors; further: on the % scale 0 is the no-effect control and ±100 the full control effect
ELG1-Luc inh – human ELG1 repair inhibition, luciferase-tagged ELG1 confirmation | shares compounds with ELG1 repair inh | Potency, µM (doses to about 46.1 µM), inactives show at the highest dose activity change, negative = inhibition, most hits filed as inhibitors | AID 624248 | 670 compounds, 68% hits | HEK293T ELG1-luciferase levels, luminescence; cells co-treated with 5-fluorouridine; further: on the % scale 0 is the no-effect control and ±100 the full control effect; nearly all actives have a fitted effect of over 55% in size
ELG1 MMS Luc – inhibits ELG1-dependent repair under MMS stimulation in HEK293T cells; shares compounds with ELG1 repair inh; HEK293T luciferase-tagged ELG1 level, MMS stimulated; Potency, µM (highest dose often 46.1 µM), for the others: at the top dose activity change, negative = inhibition, hits mostly inhibitors; 670 compounds, 53% hits; further: on the % scale 0 is the no-effect control and ±100 the full control effect; nearly all actives have a fitted effect of over 60% in size
ELG1 5FU viab – confirmation of ELG1 repair inhibitors: viability with 5FU. shares compounds with ELG1 repair inh. cell viability with 5-FU, ELG1-dependent repair. Potency, µM (doses to about 46.1 µM), inactives show at the highest dose activity change, negative = viability loss, actives largely listed as cytotoxic. 670 tested, under 10 active. AID 624250;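 further: ELG1-luc HEK293T cells cotreated with 5-fluorouridine at 10 µM final; viability measured 16 h after compound addition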
ELG1 MMS viab – confirmation of ELG1 repair inhibitors: viability with MMS | 670 compounds, 33% hits | Cell viability with MMS, ELG1-dependent DNA repair | shares compounds with ELG1 repair inh | Potency, µM (titrated, usually from 46.1 µM), for the others: top-dose activity change, negative = viability loss, usual class: cytotoxic;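 further: ELG1-luc HEK293T cells co-treated with 10 µM MMS; viability read 16 h after compound addition; on the % scale 0 is the no-effect control and ±100 the full control effect; nearly all actives have a fitted effect of over 60% in size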
ELG1 unstim viab – unstimulated viability counter-screen for ELG1 repair hits. shares compounds with ELG1 repair inh. cell viability counter-screen, unstimulated, luminescence. Potency, µM (titrated, usually from 45.9 µM), for the others: at the highest dose activity change, negative = loss of viability, hits mostly cytotoxic. 900 compounds, 8% hits;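 further: compound exposure lasted 16 hours before reading; on the % scale 0 is the no-effect control and ±100 the full control effect; nearly all actives have a fitted effect of over 55% in size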
FLuc biochem – firefly luciferase inhibition counter-screen; 350 compounds, 10% hits; shares compounds with ELG1 repair inh; purified firefly luciferase, luminescence counter-screen; Potency, µM (series often up to 57.5 µM), inactives show at the top dose activity, negative = inhibition, usual class: inhibitors; further: on the % scale 0 is the no-effect control and ±100 the full control effect
* hit, by the source's call; u = inconclusive; x = no result shown; [ ] = remark or other dose. The call rests on the fitted dose curve; in most records, active means well fitted curve in the direction sought with a large enough effect; inconclusive means small, poorly fitted or top-dose-only effect, or another doubt; inactive means no such curve, though single readings can be large; an effect the other way counts as inactive or inconclusive. Potency means the concentration at half of the fitted maximal effect.

SMILES	ELG1 genotox	FLuc modulator	ELG1 repair inh	SMN2 splice up	Rab9 prom act	NPC1 promoter act	ELG1-Luc inh	ELG1 MMS Luc	ELG1 5FU viab	ELG1 MMS viab	ELG1 unstim viab	others
CCOc1ccc(-c2cc(C(=O)NCCc3ccccc3)c3c(-c4ccc(C)cc4)[nH]nc3n2)cc1	x	-12.0%	x	x	x	x	x	x	x	x	x
CC(C)CN(C)c1ccc(/C=C2\C=Cc3ccccc32)cc1	x	x	x	x	x	x	x	x	x	x	u
CCOc1ccc(C(=O)Nc2cccc(OCc3cc(=O)n4cc(C)sc4n3)c2)cc1	x	2.4%	x	-4.3%	x	x	x	x	x	x	x
COc1ccc(C2=Nn3c(nnc3-c3ccncc3)SC2)cc1	-8.0%	-0.1%	2.31µM*	12.3%	3.1%	5.4%	6.29µM*	u	-1.7%	-6.2%	-11.5%	ELG1 FLuc counter=-3.1%;FLuc biochem=-9.6%
CSc1cccc(NC(=O)N2CCN(c3cc(-c4noc(C)n4)ccc3C)CC2)c1	x	-4.8%	x	x	x	x	x	x	x	x	x
COc1ccc(Cn2c(=O)[nH]c3cc(C(=O)N4CCN(c5cc(Cl)ccc5C)CC4)ccc3c2=O)cc1	x	2.9%	x	11.1%	x	x	x	x	x	x	x
CCC1CN(C(=O)Nc2cc(Cl)c(OC)cc2OC)c2ccccc2O1 (centres undefined)	x	-12.5%	x	x	x	x	x	x	x	x	x
COc1ccc2c(c1)CC(NC(=O)Nc1ccc(NC(C)=O)cc1)CO2 (centres undefined)	x	-0.8%	x	x	x	x	x	x	x	x	x
Fc1ccc(Nc2nc3nonc3nc2Nc2cccc(C(F)(F)F)c2)cc1	x	-18.4%	x	-64.5%	x	x	x	x	x	x	x
CCOc1cc(N2CCOCC2)c(OCC)cc1NC(=O)c1nn(CC)c(=O)c2ccccc12	-6.5%	-2.1%	2.31µM*	x	-8.1%	-3.4%	2.23µM*	14.1µM*	-8.7%	u	u
COC(=O)c1sc(NC(=S)NC(=O)c2cccc(C)c2)nc1C	u	u	u	22.2%	u	21.3%	x	x	x	x	x
O=C1/C(=C/c2ccc(O)c(O)c2)Oc2ccccc21	x	x	x	x	x	x	x	x	x	x	-11.9%
CC(=O)c1cccc(NC(=O)Cc2cccs2)c1	3.3%	u	-1.7%	-6.3%	29.6%	23.8%	x	x	x	x	x
CC(=O)Nc1ccccc1C(=O)C(=O)Nc1cccc(C(=O)NCc2ccccc2)c1	-1.3%	3.5%	-9.7%	-4.6%	14.3%	-0.9%	x	x	x	x	x
Cc1ccc(F)cc1NC(=O)c1ccc(Cn2nc(N3CCN(c4ccccc4)CC3)ccc2=O)o1	x	-10.3%	x	x	x	x	x	x	x	x	x
COc1ccc(OC)c(Nc2nc(NCc3ccco3)nc(N)c2[N+](=O)[O-])c1	u	0.8%	u	x	0.5%	4.0%	0.628µM*	-8.3%	u	-8.0%	-11.2%
CCC(C)NC(=O)c1ccc2nc(-c3ccc(OC)c(OC)c3)c(-c3ccc(OC)c(OC)c3)nc2c1 (centres undefined)	-6.1%	1.4%	0.517µM*	x	-2.4%	-3.3%	1.58µM*	-16.7%	u	-8.1%	u	ELG1 FLuc counter=8.7%;FLuc biochem=-5.3%
CN(C)S(=O)(=O)c1ccc(NC(=O)c2cc(-c3cccs3)nc3ccccc23)cc1	-7.9%	-2.7%	3.66µM*	-8.2%	-8.8%	-5.3%	u	u	2.9%	-12.2%	u
COc1cccc(C(=O)N/N=c2\oc3c(OC)cccc3cc2C(=O)NCc2ccccc2)c1	7.1%	5.1%	4.11µM*	-19.9%	2.9%	7.2%	2.23µM*	u	u	4.1%	-13.3%
Cc1ccc(Cn2c(CNC(=O)c3cccc(C)c3)nc3ccccc32)cc1	x	-1.1%	x	8.8%	x	x	x	x	x	x	x
Cc1c(C)n(C)c2ccc(C(=O)NCCCN3CCCC3)cc12	6.5%	0.2%	u	x	-8.7%	-0.8%	x	x	x	x	x
CCC(CO)Oc1cc(NCc2ccccc2O)c2ncn(C(C)C)c2c1 (centres undefined)	-6.2%	x	2.31µM*	x	x	x	8.88µM*	4.45µM*	5.5%	4.45µM*	u
Cn1c(=O)n(CC(=O)O)c(=O)c2c1nc1n2CCCN1c1ccc(Cl)cc1	x	-0.2%	x	-15.2%	x	x	x	x	x	x	x
O=c1[nH]c(=O)n([C@@H]2C[C@H](O)[C@H](CO)O2)cc1C(F)(F)F	x	x	x	-11.2%[20.6 µM]	x	x	u	-2.9%[23.5 µM]	-2.9%[23.5 µM]	u	8.3%[15.7 µM]	ELG1 FLuc counter=-8.8%[28.2 µM];FLuc biochem=4.8%[35.2 µM]
CC(=O)NC(CC(=O)Nc1ccc(S(=O)(=O)Nc2nccs2)cc1)c1ccccc1 (centres undefined)	2.1%	4.0%	0.517µM*	x	-5.8%	-1.0%	u	-5.8%	4.9%	10.6%	5.3%	ELG1 FLuc counter=6.4%;FLuc biochem=1.6%
CCC(C)(C)C1CCc2nc3ccccc3c(C(=O)OC(C)C(=O)Nc3c(C)n(C)n(-c4ccccc4)c3=O)c2C1 (centres undefined)	-8.1%	-16.9%	4.11µM*	-20.5%	-5.1%	-7.3%	2.23µM*	25µM*	u	3.2%	u
